# Hits are enriched below; roughly 3.3% of the tested compounds scored in any of these assays.
# NRP1-CendR mod: alters CendR peptide binding to human NRP-1; O14786; inhibition, % at 25 µM; 0.85% of 360,000 active; FAM-RPARPAR peptide binding to NRP-1, fluorescence polarization;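 active = inhibition or corrected inhibition above about 18%, plus a signal ratio from 0.5 to 1.5, limit read from the data, passing the limit was not always enough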
# Fh CTSL1 inh: cathepsin L1 inhibition, PFM18AAP counter-screen; recombinant F. hepatica cathepsin L1, Z-Leu-Arg-MCA fluorescence; inhibition, % at 5.96 µM; 0.49% of 300,000 active; AID 1906;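 active = inhibition above the mean of all tested compounds plus 3 SD, set per screening campaign, cut at about 17% in these data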;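 note: 0% = plate median of test compound wells and 100% = 1 µM Z-Phe-Ala-diazomethylketone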
# TPT1 inh: inhibitors of Candida albicans tRNA 2'-phosphotransferase TPT1 | 0.81% of 300,000 active | recombinant caTPT1, FP RNA substrate dephosphorylation | inhibition, % at 5 µM;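 active = inhibition above the mean of all tested compounds plus 3 SD, set per screening campaign, cut at about 24% in these data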;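 note: plate controls were DMSO alone for no effect and ferristatin control at 100 nM for full effect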
# Rpn11 block: blocks the human proteasome subunit Rpn11; 0.59% of 360,000 active; inhibition, % at 20 µM; O00487; AID 588493; human 26S proteasome, Ub4-pepOG fluorescence polarization; 20S core pre-blocked with epoxomicin;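 active = inhibition at 20 µM, scaled to each plate's controls, above about 33%, limit read from the data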
# Target sequence (O00487 whole entry, looked up): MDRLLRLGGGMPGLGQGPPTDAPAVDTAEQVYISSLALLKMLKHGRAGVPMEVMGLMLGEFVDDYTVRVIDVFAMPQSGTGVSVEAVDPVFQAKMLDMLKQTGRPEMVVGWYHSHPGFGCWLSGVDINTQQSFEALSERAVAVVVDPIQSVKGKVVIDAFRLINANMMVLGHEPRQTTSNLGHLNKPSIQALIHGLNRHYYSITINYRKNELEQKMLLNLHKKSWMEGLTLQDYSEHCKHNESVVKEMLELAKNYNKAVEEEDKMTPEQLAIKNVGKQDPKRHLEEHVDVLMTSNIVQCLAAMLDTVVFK
# HNF4A DNA FP: change in binding of human HNF4 alpha to DNA | P41235 | HNF4a-FITC DNA binding, fluorescence polarization, 1 h | activity change, % at 10 µM | 0.3% of 360,000 active | AID 1224865; in the data active = activity change above about 30%, passing the limit was not always enough
# PHOSPHO1 block: inhibitors of human PHOSPHO1 phosphatase; recombinant PHOSPHO1, absorbance phosphatase assay; 1.1% of 290,000 active; Q8TCT1; AID 1565; inhibition, % at 13.3 µM; in the data active = inhibition above about 60%
# TPT1 inh confirm: TPT1 (C. albicans) inhibition, confirmation | shares compounds with TPT1 inh | recombinant caTPT1, fluorescence polarization, RNase T1 coupled | inhibition, % at 5 µM | 74% of 2,400 active | AID 2149;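 active = inhibition above the primary screen limit, the mean inhibition of all tested compounds plus 3 SD, cut at about 25% in these data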
# RNase T1 inh: blocks Aspergillus oryzae RNase T1, a TPT1 counter-screen. inhibition, % at 5 µM. AID 2153. 83% of 2,400 active. RNase T1 cleavage, fluorescence polarization, 1536-well. shares compounds with TPT1 inh;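 active = inhibition above the solvent-only control well mean plus 3 SD, limit set per screening run, cut at about 23% in these data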;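 note: plate controls were DMSO wells with enzyme for no effect and wells without RNase T1 for full effect; inhibitors block cleavage so intact labeled substrate keeps polarization high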
# Numbers without * were called inactive; nt = no result given.
SMILES,NRP1-CendR mod,Fh CTSL1 inh,TPT1 inh,Rpn11 block,HNF4A DNA FP,PHOSPHO1 block,TPT1 inh confirm,RNase T1 inh
COc1ccc(C(=O)Cn2nnc(-c3ccccc3NC(=O)C3CCCCC3)n2)cc1,-29,5,30*,16,8,11,43*,54*
CN(C)c1ccc(/C=C/C(=O)c2cccc(Br)c2)cc1,132,1,99*,nt,136,38,97*,94*
CCN(CC)c1ccc(/C=C2\C(=N)N3N=C(CC(=O)N4CCOCC4)SC3=NC2=O)cc1,136,4,137*,nt,205,38,174*,164*
CC(C)C1Nc2ccc(C(=O)NCCCN3CCOCC3)cc2NC1=O (centres undefined),-5,1,-1,0,1,19,nt,nt
Cc1ccc(S(=O)(=O)Nc2ccc3c(c2)n(C)c(=O)n3C)cc1,15,-2,3,2,-2,53,nt,nt
COc1ccc(S(=O)(=O)N(CCC(N)=O)Cc2ccco2)cc1OC,-1,-3,0,-2,-3,36,nt,nt
CNC(=O)c1[nH]cnc1C(=O)Nc1ccccn1,2,-3,94*,-2,2,23,4,8
NC(=O)c1cccc(CC(=O)c2ccccc2)c1,-2,2,74*,-4,2,32,8,13
COC(=O)c1cc(NC(=O)c2cccc(C(F)(F)F)c2)c(=O)oc1C/C=N/OCc1cccc(Cl)c1Cl,-48,6,35*,nt,28,5,38*,45*
CCC(=O)N1c2ccc(S(=O)(=O)NCCc3ccccc3)cc2CC1C (centres undefined),9,-4,-1,-7,1,-18,nt,nt
CCCCN1C(=O)/C(=C/C=C2\N(C)c3ccccc3C2(C)C)SC1=S,nt,5,196*,nt,nt,38,134*,124*
Cc1ccccc1CN1CCN(Cc2cc3ccccc3o2)CC1CCO (centres undefined),6,3,-1,-1,1,18,nt,nt
Cc1cccc(-n2c(N)c(-c3nc4ccccc4n3C)c3nc4ccccc4nc32)c1,-27,1,26*,4,2,-5,25*,36*
CN1CCN(C(c2ccc(C(F)(F)F)cc2)c2cc(Cl)c3cccnc3c2O)CC1 (centres undefined),nt,1,-2,nt,nt,-104,nt,nt
CCOC(=O)CC1=C(C(=O)OCC)C(c2ccc(C)o2)C(C#N)=C(N)O1 (centres undefined),-4,-2,-25,-29,-11,-21,nt,nt
N#Cc1ccsc1NC(=O)c1cccc(-n2cnnn2)c1,-114,-3,48*,nt,42*,18,51*,64*
Cc1ccccc1C(=O)Nc1nc(SCc2ccc(Cl)cc2)n[nH]1,-4,-2,-1,1,2,-5,nt,nt
Cc1ccc2nc(CSc3nnc(Cc4cccs4)n3C3CCCCC3)cc(=O)n2c1,5,1,-1,4,-2,30,nt,nt
CC(C(=O)OCC(=O)Nc1ccccc1OC(F)F)N1C(=O)C2CC=CCC2C1=O (centres undefined),-2,nt,nt,-6,5,nt,nt,nt
CCC1=C(OC(=O)N(CC)CC)N2C(=O)OC(=NCc3ccccc3)[C@]2(C)[C@H]2C1=CC[C@H]1C(=O)N(CC)C(=O)[C@H]12,10,-1,-2,-3,-4,22,nt,nt
COc1nc(N)c(S(=O)(=O)c2ccc(C)cc2)cc1C#N,-39,-2,29*,32,16,14,21,29*
COc1cc(/C=C/C(=O)c2ccc3c(c2)OCO3)cc(Cl)c1O,-117,1,82*,nt,12,32,94*,96*
O=C(c1ccc(S(=O)(=O)N2CCOCC2)cc1)N(c1ccccn1)C1CCCCC1,2,5,-1,2,2,32,nt,nt
COc1ccccc1N/C=C/c1onc(C)c1[N+](=O)[O-],-97,4,113*,33,69*,40,97*,105*
O=C(N/N=C\c1c(O)ccc2ccccc12)c1cncc(Br)c1,131,7,136*,nt,140,14,151*,138*
CCN(CC)S(=O)(=O)c1cccc(NC(=O)COC(=O)CCc2nc3ccccc3s2)c1,-4,-12,128*,4,-3,24,6,13

# Bioassay records (PubChem BioAssay)
